Drawing on PubChem BioAssay (NCATS), this text covers Potency for 40 compounds.

The structures appear in SMILES notation. Active and inactive are the calls of the source. No rule for the calls is given here.
Potency is read from the fitted curve at half-maximal effect.

In this assay the test system is HIV-1 nucleocapsid protein NCp7 (binding to TG oligonucleotide). In words: HIV Nucleocapsid (AID 346).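 Also: potency is for inhibitors that block NC binding and lower polarization.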 To be noted: HIV-1 NC / fluorescein-TGTGTGTG probe, fluorescence polarization. The method, boiled down:
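Fluorescence polarization readout: labelled TG4xF oligo (10 nM) with 100 nM nucleocapsid protein, high-salt (250mM NaCl) Hepes pH 7.5 buffer containing zinc and fresh reducing agents. Compounds added by pin tool; incubation 1 hr, room temperature.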
For orientation: In fluorescence polarisation assays a small probe gives low polarisation when free and higher when bound to something large.
In the case of `CC(=O)NCCNc1nc(-c2ccc(N(C)C)cc2)nc2ccccc12`, the Potency is > 20 µM (inactive). As for `COCCNc1nc(-c2ccoc2)nc2ccccc12`, the Potency was > 20 µM (inactive).

With `Cc1cnc(CNc2cc(-c3ccccc3Cl)ncn2)cn1`, the Potency was > 20 µM (inactive). As for `COc1ccc(C(=O)N2CCC3(CC2)CN(C(=O)Nc2ccccc2)C3)cc1`, the figure is > 20 µM (inactive); as for `COc1ccc2[nH]cc(CCNc3ncnc4ccc(-c5ccccc5OC)cc34)c2c1`, > 20 µM (inactive). Regarding `COc1ccc(-n2c(=O)c(-c3ccc(Cl)cc3)nc3cnc(N4CCNCC4)nc32)cc1`, the Potency was > 20 µM (inactive). Then `Cc1noc(C)c1-c1nccc(N2CCN(C)CC2)n1`, with > 20 µM (inactive); and `O=c1c(-c2cccc(F)c2)nc2cncnc2n1Cc1ccccc1`, with > 20 µM (inactive).

Turning to `COc1ccccc1CNc1ccnc(-c2ccccc2OC)n1`, the Potency is > 20 µM (inactive).

Take `COc1ccc(-n2c(=O)c(-c3ccc(F)cc3)nc3cnc(N4CCNCC4)nc32)cc1`: the Potency was > 20 µM (inactive). With `CC(=O)N1CCC2(CCN(Cc3nccs3)CC2)CC1`, the Potency was > 20 µM (inactive). Turning to `N#CCCn1c(=O)c(-c2ccccc2)nc2cnc(N3CCNCC3)nc21`, the Potency is > 20 µM (inactive). Consider `COCCn1c(=O)c(-c2cccc(C#N)c2)nc2cnc(Nc3ccccc3)nc21`, for which the Potency was 5.18 µM (active). For `COc1ccc(NC(=O)N2CC3(CCN(C(=O)c4cnccn4)CC3)C2)cc1`, the Potency was > 20 µM (inactive).

Consider `Cc1cnc(CNc2ncnc3ccc(-c4ccccc4C)cc23)cn1`, for which the Potency is > 20 µM (inactive). On to `COC(=O)N1CCC2(CC1)CN(c1ccc(-c3ccccc3)cc1)C2`, for which the Potency is > 20 µM (inactive). For `N#Cc1ccc(CN2CC[C@@]3(CCCN(C(=O)c4cc(C(F)(F)F)cc(C(F)(F)F)c4)C3)C2)cc1`, the Potency is > 20 µM (inactive). In the case of `N#Cc1cccc(-c2nccc(-n3ccnc3)n2)c1`, the Potency was > 20 µM (inactive).

In the case of `O=S(=O)(c1ccccc1)N1CCC2(CCN(c3ccc(-c4ccccc4)cc3)CC2)CC1`, the Potency was > 20 µM (inactive). `O=C(Nc1ccccc1)N1CC[C@@]2(CCCN(C(=O)c3cc(C(F)(F)F)cc(C(F)(F)F)c3)C2)C1`: the Potency is > 20 µM (inactive). `COc1ccccc1CNc1ccnc(-c2cccnc2)n1`: the Potency was > 20 µM (inactive).

`COc1cccc(-c2nc(NCCNC(C)=O)c3ccccc3n2)c1`: the Potency was > 20 µM (inactive).

`O=c1c(-c2ccc(F)cc2)nc2cnc(Oc3ccccc3)nc2n1C1CC1`: the Potency was > 20 µM (inactive). Regarding `COc1ccc(-c2nc3cnc(OC)nc3n(Cc3cccs3)c2=O)cc1`, the Potency was > 20 µM (inactive). On to `c1cncc(CNc2ccnc(-c3ccc4c(c3)OCO4)n2)c1`, for which the Potency was > 20 µM (inactive). Consider `COCC(=O)N1CCC2(CCCN(c3cccc(-c4ccccc4)c3)C2)CC1`, for which the Potency is > 20 µM (inactive). As for `CNc1ncncc1-c1ccc(C(=O)N(C)C)cc1`, the Potency is > 20 µM (inactive).

For the compound `CC(C)CN1CCC2(CC1)CCN(C(=O)c1ccco1)CC2`, the Potency was > 20 µM (inactive). Consider `CC(=O)N1CCC2(CCCN(Cc3cc(C(F)(F)F)cc(C(F)(F)F)c3)C2)CC1`, for which the Potency is > 20 µM (inactive). For `Cc1noc(C)c1-c1cncnc1Nc1ccccc1`, the Potency is > 20 µM (inactive).

`COc1ncc2nc(-c3ccc(F)cc3)c(=O)n(CCc3ccccc3)c2n1`: the Potency was > 20 µM (inactive).

Take `Fc1ccc(Nc2ncncc2-c2ccccc2C(F)(F)F)cc1`: the Potency is > 20 µM (inactive).

As for `CN(C)Cc1ccccc1-c1nccc(N(C)Cc2ccco2)n1`, the Potency was > 20 µM (inactive). On to `O=C(Nc1cccc(F)c1)N1CCCC2(CCN(C(=O)c3ccco3)CC2)C1`, for which the Potency was > 20 µM (inactive). As for `CCNc1ncc2nc(-c3ccc(F)cc3)c(=O)n(-c3ccc(OC)cc3)c2n1`, the Potency was > 4 µM (inactive). Turning to `CN(C)c1ccc(-c2ccc3ncnc(N4CCNCC4)c3c2)cc1`, the Potency is > 20 µM (inactive).

For `CN(C)c1ncnc2ccc(-c3ccoc3)cc12`, the Potency was > 20 µM (inactive). Consider `O=C(Nc1cccc(F)c1)N1CC2(CCN(C(=O)c3ccncc3)CC2)C1`, for which the Potency is > 20 µM (inactive).

Take `N#Cc1ccc(CN2CC3(CCN(C(=O)c4csnn4)CC3)C2)cc1`: the Potency was > 20 µM (inactive). Take `COc1ccc(Oc2ncc3nc(CCc4ccccc4)c(=O)n(C4CC4)c3n2)cc1`: the Potency was > 20 µM (inactive).
